In PubChem BioAssay AID903 (National Center for Advancing Translational Sciences (NCATS), 2007):
Screen size: about 55,000 compounds; about 340 (0.62%) were called active. About 3% were inconclusive and are not listed. This is one part of a sample in which actives are shown more often than they occur. Values without a mark were called inactive. The call rests on the fitted dose curve; in most records, active means well fitted cell-killing curve with a large enough effect; inconclusive means small, poorly fitted or top-dose-only effect; inactive means no such curve, though single readings can be large or run the other way.

Assay: qHTS Screen for Compounds that Selectively Target Cancer Cells with p53 Mutations: Cytotoxicity of p53 Null Cells at the Permissive Temperature; further: nearly all actives have a fitted effect of over 55% in size;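 on activity change, negative = cytotoxicity: 0% = DMSO only and -100% = full killing by 100 µM tamoxifen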
Settings: H1299-neo p53 null cells, ATP luminescence, 24 h, 32C; series mostly up to 46.1 µM; activity change, negative = cytotoxicity: at the top concentration
Text: NIH Chemical Genomics Center [NCGC] NIH Molecular Libraries Screening Centers Network [MLSCN] MLSCN Grant: 1 X01 MH079844-01 Assay Submitter (PI): Dr. SUN, YI, University of Michigan NCGC Assay Overview: Synthetic Lethal Screen for Compounds to Kill Cancer Cells with p53 Mutation. Tumor suppressor gene p53 serves as a major cellular barrier against tumorigenesis. […] The goal of this screening is to identify small molecule probes that selectively kill cancer cells with mutations in p53. This screening was carried out using two lines of H1299 lung cancer cells. The H1299-p53 A138V line express a temperature sensitive p53 mutant (p53ts) in which the mutant p53 protein (A138V) is in the mutant confirmation when grown at 39C (the nonpermissive temperature) and in the wild type conformation when grown at 32C (the permissive temperature). A H1299-neo line (p53 null) grown at both 39C and 32C were used as counter-screens to filter out false positive associated with temperature shifting. The small molecular compounds that selectively target mutant p53-containing cancer cells were selected as candidate probes for further study. A cytotoxicity assay based on the measurement of ATP contents in cells was used in this screen. Concentration-responses of all the compounds in the library collection were determined in qHTS using the cell lines and temperature conditions as above.
NCGC Assay Protocol Summary: Both the H1299-p53A138V and H1299-neo cell lines were provided by Dr.Yi Sun, a PI at the University Michigan. The cells were maintained and cultured at 37C. The resuspended frozen cells were used to plate the cells in the 1536-well assay plates at a density of 600 cells per well in 5 ul medium. The assay plates with the cells were incubated at 37C for 16 to 30 hours before the experiments. The library compounds in DMSO solution were added to the cells in assay plates and incubated 24 hours at 39C (for mutant p53 conformation) or 32C (for normal p53 conformation as control). An ATP_lite assay kit (PerkinElmer) was used to determine the cell viability. Tomaxifen (100uM) was used as the positive control for cell killing. Data were normalized to the controls for basal activity (DMSO only) and 100% killing (100uM tamoxifen). AC50 values were determined from concentration-response data modeled with the standard Hill equation. P53 assay protocol: 1. Reagent; 5 uL H1299-p53A138V or H1299-neo cell cells/well 2. Time; overnight; 37C incubation 3. Compounds; 23 nL; 5.9 nM to 46 uM 4. Controls; 23 nL; Tamoxifen 100 uM 5. Time; 24 hr; 32C incubation 6. Reagent; 3 uL; ATP_Lite reagent 7. Time; 20 min; Room Temperature 8. Detection; Luminescence; Viewlux plate reader Keywords: p53, synthetic lethal, cancer, cell viability, cytotoxicity, H1299 cell line, luminescence, MLSMR, MLSCN, NIH Roadmap, qHTS, NCGC
Potency means the concentration at half of the fitted maximal effect.

Row | SMILES | activity change, negative = cytotoxicity | Potency
1 | Cc1ccc(CSc2nc3ccsc3c(=O)n2CCC(C)C)cc1 | -2.95% | 
2 | Cc1nc2ccc(S(=O)(=O)N(CC(=O)Nc3ccc(F)cc3)Cc3ccccc3)cc2s1 | -15.1% | 
3 | COc1ccc(CNC(=O)CS(=O)Cc2nc(-c3cccc(C)c3)oc2C)cc1 (stereo not given) | -2.83% | 
4 | Cc1ccccc1-n1c(C)cc(/C=C2\NC(=O)NC2=O)c1C |  | 11.2 µM (active)
5 | O=C(Nc1nc2c(s1)CCCC2)c1ccccc1F |  | 6.31 µM (active)
6 | O=C(Nc1ccc(OC(F)(F)F)cc1)C1CCCN(S(=O)(=O)c2ccc(Br)s2)C1 (stereo not given) | 1.93% | 
7 | Cc1ccc(C(=O)Nc2ccc3[nH]c(=O)c(=O)[nH]c3c2)cc1 | -11.2% | 
8 | CCOC(=O)c1c(/N=C/c2cc(C)ccc2O)sc2c1CCC2 | 6.17% | 
9 | CCOc1ccc(NC(=O)CN2CCN(CC(=O)Nc3ccc(OC)cc3)CC2)cc1 |  | inactive
10 | O=C(CSc1nccn1Cc1ccc(Cl)cc1)NCc1ccccc1 | 7.59% | 
11 | CCN(CC)S(=O)(=O)c1nnc(NC(=O)COc2ccccc2Cl)s1 | -17.3% | 
12 | Cc1csc2nc(COc3ccc(NC(=O)COc4ccccc4)cc3)cc(=O)n12 | -5.31% | 
13 | CCCCCn1c(CCNC(=O)c2ccc(F)cc2)nc2ccccc21 | 10.3% | 
14 | O=c1c(Cl)c(NCc2ccc(F)cc2Cl)cnn1C12CC3CC(CC(C3)C1)C2 | -3.19% | 
15 | COc1ccc(NC(=O)Nc2cccc(-c3noc(C)n3)c2)cc1 | -14.2% | 
16 | COc1ccc(N2CCN(S(=O)(=O)CCNC(=O)C(c3ccccc3)c3ccccc3)CC2)cc1 | -14.2% | 
17 | COc1ccccc1N1CCN(c2ccc(=O)n(CC(=O)NCc3ccc(OC(C)C)cc3)n2)CC1 | -1.62% | 
18 | CCCCOc1ccc(CN2C(=O)C(=O)c3cc(Br)cc(C)c32)cc1OC |  | 35.5 µM (active)
19 | CCOC(=O)CN1C(C(=O)c2ccccc2)=C(OC(=O)C(C)(C)C)c2ccccc2S1(=O)=O | -1.26% | 
20 | Cc1ccccc1CSCCNC(=O)c1ccc(Cl)c(S(=O)(=O)N2CCOCC2)c1 | 7.74% | 
21 | COc1ccc(NC(=O)CSc2nc3ncccc3[nH]2)c(OC)c1 | -12.6% | 
22 | O=C(NCCc1ccccn1)c1cc(-c2ccc(Cl)cc2)nc2ccccc12 | -28.2% | 
23 | CCOc1ccccc1C(=O)Nc1ccc(S(=O)(=O)N2CCCCC2c2cccnc2)cc1 (stereo not given) | 3.25% | 
24 | Cc1cccc(N2CCN(C(=O)c3ccc(Nc4nc5ccccc5n5nnnc45)cc3)CC2)c1C | -5.36% | 
25 | COc1ccc(CNC(=O)c2ccc3c(O)c(S(=O)(=O)c4ccccc4)c(=O)[nH]c3c2)cc1 | -14.3% | 

Row | SMILES | activity change, negative = cytotoxicity | Potency
26 | COC(=O)c1cnn(-c2ccc(C(=O)Nc3ccc(OC(F)(F)F)cc3)cc2)c1N | -7.31% | 
27 | CC(=O)Nc1cc(C(=O)NCc2ccc(F)cc2)ccc1Sc1ccc(F)cc1 | -7.84% | 
28 | Cn1c(=O)cc(OCC(=O)N2CCN(c3ccccc3F)CC2)c2ccccc21 | -5.26% | 
29 | CC(C)(C)c1ccc(C(=O)NCC(=O)OCN2C(=O)c3ccccc3C2=O)cc1 | -4.46% | 
30 | Cc1cccc(-n2ncc(C(=O)N3CCC(C)CC3)c2C2CCN(C(=O)OC(C)(C)C)CC2)c1 | 2.94% | 
31 | CCOc1ccc(CNC(=O)CCc2c(C)nn(-c3ccc(N4CCCCC4)nn3)c2C)cc1 | -15.4% | 
32 | CCOc1ccc(CCNC(=O)c2cc3c(=O)n(C)c4ccccc4c3n2C)cc1 | -5.8% | 
33 | COC(=O)CSc1ccc2nnc(CCNS(=O)(=O)c3ccc(C)cc3)n2n1 | 0.172% | 
34 | Brc1ccc(-c2csc(N/N=C/c3ccc4c(c3)OCO4)n2)cc1 | -5.38% | 
35 | Cc1ccccc1NC(=O)CN1C(=O)C(C)(C)c2ccccc21 | -2.97% | 
36 | Cc1ccc(NC(=S)N2CCN(c3ncccn3)CC2)cc1C | -16.9% | 
37 | O=C(NC1CCCCC1)c1ccc(Cn2c(SCc3ccccc3)nc3cccnc32)cc1 | -13.1% | 
38 | Cc1ccc2[nH]cc(CCCN3C(=O)c4ccccc4C3=O)c2c1 | -13.4% | 
39 | Cn1c(=O)c2c(nc(Oc3ccc(C#N)cc3)n2Cc2ccc(Cl)cc2Cl)n(C)c1=O | 9.69% | 
40 | COc1ccc(-c2nc(SCC(=O)N3CCCCC3C)n[nH]2)cc1 (stereo not given) | -7.2% | 
41 | Cc1ccc(CSCC(N)C(=O)O)cc1 (stereo not given) | -2.48% | 
42 | O=C(COc1nc2ccccc2nc1N1CCOCC1)NCC(F)(F)F | -4.1% | 
43 | CCCS(=O)(=O)Nc1cccc(-c2cn3ccsc3n2)c1 | -16.5% | 
44 | CC(C)(C)c1ccc(C(=O)NCC(c2ccco2)S(=O)(=O)c2ccc(F)cc2)cc1 (stereo not given) | 20% | 
45 | O=C(NCc1ccccc1Cl)C1=Cc2cc(Br)ccc2OC1 | 33.2% | 
46 | CCOC(=O)NC(=O)CSc1nnc(SCCC(=O)O)s1 | -2.55% | 
47 | Cc1ccc(C2CCN(C(=O)c3cnn(-c4ccccc4Cl)c3C3CCN(C(=O)OC(C)(C)C)CC3)C2)cc1 (stereo not given) | 5.82% | 
48 | CCCCC1N2CC3([N+](=O)[O-])CN1CC([N+](=O)[O-])(C2)C3(C)C (stereo not given) | -16.9% | 
49 | CCCCOc1ccc(Cn2c(=O)oc3ccc(C)cc32)cc1OC | -0.124% | 
50 | c1ccc(-c2noc(-c3cccs3)n2)nc1 |  | 10 µM (active)
